The record followed here is PubChem BioAssay.

Structures are written as SMILES. The source made the active and inactive calls.

Assay [1] is described as follows: small molecules captured by biotinylated probe aFSTL3 – biochemical, small-molecule microarray, fluorescence 635/667, stem cell growth factor project, primary screen (AID 1064).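 Note: measures binding of the biotinylated anti-FSTL3 antibody to printed compounds.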 Particulars: higher = more signal.
Assay [2] is described as follows: binders from COS7 lysate, DM2A8 probe, primary screen, torsin A project, cell lysate, small-molecule microarray, fluorescence 635/667 (AID 1065). The settings on record: higher = more signal, COS7 lysate expressing mutant human TOR1A.
The nature of assay [3]: small molecules captured by biotinylated probe aFGF2 – biochemical, small-molecule microarray, fluorescence 635/667, stem cell growth factor project, primary screen (AID 1067).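 Note: measures binding of biotinylated aFGF2 protein to printed compounds on slides; z-score merges feature fluorescence and signal-to-noise across triplicate slides.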 Particulars: higher = more signal.
Assay [4] is described as follows: small molecules captured by biotinylated probe aFGF10 – biochemical, small-molecule microarray, fluorescence 635/667, stem cell growth factor project, primary screen (AID 1071).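 Note: score merges 667 nm spot intensity and signal to noise from triplicate slides.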 The settings on record: higher = more signal.
For assay [5], the target named is Neurogenic locus notch homolog protein 2 (Homo sapiens) (UniProt Q04721). The experiment in a line: small molecules binding Notch2 protein – biochemical, small-molecule microarray, 635 nm fluorescence, stem cell growth factors, primary screen (AID 1073). The settings on record: higher = more signal.
Chain of Neurogenic locus notch homolog protein 2 (Homo sapiens) (Q04721 whole entry, looked up, canonical isoform): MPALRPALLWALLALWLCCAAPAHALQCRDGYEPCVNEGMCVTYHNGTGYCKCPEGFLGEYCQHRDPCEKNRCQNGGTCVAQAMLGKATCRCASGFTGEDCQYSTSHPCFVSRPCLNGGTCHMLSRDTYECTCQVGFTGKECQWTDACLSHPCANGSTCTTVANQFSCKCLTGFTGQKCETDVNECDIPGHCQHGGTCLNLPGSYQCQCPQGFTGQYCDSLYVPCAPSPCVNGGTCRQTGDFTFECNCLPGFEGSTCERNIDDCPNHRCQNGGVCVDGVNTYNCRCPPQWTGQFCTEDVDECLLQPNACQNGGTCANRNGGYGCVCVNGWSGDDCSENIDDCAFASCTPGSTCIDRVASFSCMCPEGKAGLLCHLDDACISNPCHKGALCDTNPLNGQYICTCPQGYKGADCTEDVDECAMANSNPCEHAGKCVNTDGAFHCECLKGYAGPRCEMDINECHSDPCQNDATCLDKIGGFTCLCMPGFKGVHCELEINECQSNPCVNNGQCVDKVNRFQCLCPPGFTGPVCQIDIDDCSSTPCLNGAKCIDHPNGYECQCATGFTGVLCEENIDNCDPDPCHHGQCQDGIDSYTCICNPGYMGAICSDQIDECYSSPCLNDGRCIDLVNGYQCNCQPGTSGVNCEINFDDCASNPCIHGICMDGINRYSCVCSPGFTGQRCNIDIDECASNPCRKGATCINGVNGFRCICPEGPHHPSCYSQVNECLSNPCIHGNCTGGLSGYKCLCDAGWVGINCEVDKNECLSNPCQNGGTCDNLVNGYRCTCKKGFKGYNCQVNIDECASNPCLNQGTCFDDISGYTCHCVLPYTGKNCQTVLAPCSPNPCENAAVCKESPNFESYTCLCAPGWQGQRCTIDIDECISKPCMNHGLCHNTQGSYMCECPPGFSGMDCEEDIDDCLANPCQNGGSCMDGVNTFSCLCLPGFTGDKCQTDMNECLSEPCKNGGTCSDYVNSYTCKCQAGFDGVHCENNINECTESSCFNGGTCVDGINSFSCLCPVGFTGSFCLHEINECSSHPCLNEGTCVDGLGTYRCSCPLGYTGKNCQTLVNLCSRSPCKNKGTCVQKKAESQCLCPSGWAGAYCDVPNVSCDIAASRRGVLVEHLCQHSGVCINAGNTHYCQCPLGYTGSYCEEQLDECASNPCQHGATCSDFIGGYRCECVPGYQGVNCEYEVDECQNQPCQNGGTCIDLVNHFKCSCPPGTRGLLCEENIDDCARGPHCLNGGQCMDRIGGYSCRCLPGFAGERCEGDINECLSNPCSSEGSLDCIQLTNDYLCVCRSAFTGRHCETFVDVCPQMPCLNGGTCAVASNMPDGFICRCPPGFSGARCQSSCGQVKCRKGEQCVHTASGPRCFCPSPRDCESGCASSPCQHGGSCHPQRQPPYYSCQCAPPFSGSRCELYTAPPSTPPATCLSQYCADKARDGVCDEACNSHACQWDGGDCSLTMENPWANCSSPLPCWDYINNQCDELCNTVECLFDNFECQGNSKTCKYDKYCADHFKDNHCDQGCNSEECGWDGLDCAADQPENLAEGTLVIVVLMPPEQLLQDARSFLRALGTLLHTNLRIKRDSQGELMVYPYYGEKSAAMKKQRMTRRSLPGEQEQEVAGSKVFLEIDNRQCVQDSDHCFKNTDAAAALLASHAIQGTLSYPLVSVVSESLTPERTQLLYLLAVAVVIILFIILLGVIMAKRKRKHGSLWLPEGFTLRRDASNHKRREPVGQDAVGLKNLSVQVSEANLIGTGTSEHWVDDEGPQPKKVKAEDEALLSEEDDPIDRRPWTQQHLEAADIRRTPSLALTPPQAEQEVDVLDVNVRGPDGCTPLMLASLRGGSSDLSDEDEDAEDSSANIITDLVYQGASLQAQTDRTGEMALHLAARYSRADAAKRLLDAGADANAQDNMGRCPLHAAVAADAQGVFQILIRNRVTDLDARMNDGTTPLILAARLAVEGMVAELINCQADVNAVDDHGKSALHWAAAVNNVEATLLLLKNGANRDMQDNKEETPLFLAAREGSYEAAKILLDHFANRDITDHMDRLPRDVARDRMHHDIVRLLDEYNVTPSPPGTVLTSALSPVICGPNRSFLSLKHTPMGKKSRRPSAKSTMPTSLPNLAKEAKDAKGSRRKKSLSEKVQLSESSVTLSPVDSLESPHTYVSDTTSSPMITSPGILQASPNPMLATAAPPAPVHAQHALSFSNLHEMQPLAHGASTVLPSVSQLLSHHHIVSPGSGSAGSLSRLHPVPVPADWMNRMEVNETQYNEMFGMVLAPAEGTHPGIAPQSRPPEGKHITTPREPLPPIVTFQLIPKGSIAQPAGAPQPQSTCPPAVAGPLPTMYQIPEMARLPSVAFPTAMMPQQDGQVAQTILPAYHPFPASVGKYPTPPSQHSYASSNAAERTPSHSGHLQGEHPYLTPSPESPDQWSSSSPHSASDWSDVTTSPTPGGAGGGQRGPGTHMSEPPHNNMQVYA
Assay [6] deals with Pro-neuregulin-1, membrane-bound isoform (Homo sapiens) (UniProt Q02297). The experiment in a line: small molecules binding neuregulin-1 protein – biochemical, small-molecule microarray, fluorescence 635/667, psychiatric disease protein project, primary screen (AID 1075).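 Note: score combines 667 nm spot fluorescence with signal to noise.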 Particulars: NRG1 binding, 635 nm fluorescence, higher = more signal.
Chain of Pro-neuregulin-1, membrane-bound isoform (Homo sapiens) (Q02297 whole entry, looked up, the tested form may be a part, canonical isoform): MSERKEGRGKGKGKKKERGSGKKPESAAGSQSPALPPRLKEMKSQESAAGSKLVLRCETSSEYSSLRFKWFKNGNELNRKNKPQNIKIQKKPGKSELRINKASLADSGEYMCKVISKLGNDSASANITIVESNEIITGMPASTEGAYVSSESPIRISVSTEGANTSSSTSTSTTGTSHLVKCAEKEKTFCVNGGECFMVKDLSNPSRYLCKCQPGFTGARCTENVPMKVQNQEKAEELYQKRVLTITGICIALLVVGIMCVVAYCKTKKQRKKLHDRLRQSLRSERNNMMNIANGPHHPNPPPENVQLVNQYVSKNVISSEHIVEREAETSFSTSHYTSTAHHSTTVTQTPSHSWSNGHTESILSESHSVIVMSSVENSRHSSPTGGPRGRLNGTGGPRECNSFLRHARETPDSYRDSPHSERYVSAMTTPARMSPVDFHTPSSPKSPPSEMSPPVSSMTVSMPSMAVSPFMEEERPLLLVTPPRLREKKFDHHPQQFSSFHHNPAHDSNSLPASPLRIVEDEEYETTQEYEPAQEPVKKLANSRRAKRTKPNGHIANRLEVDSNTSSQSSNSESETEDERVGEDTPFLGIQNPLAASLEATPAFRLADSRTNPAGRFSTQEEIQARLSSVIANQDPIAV
For assay [7], the system named is Neuregulin-1 EGF-like domain. The experiment in a line: small molecules binding NRG1 EGF domain – biochemical, small-molecule microarray, 635 nm fluorescence, primary screen (AID 1081).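 Note: binding of the protein to compounds printed on small-molecule microarray slides.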 Particulars: higher = more signal.
Assay [8] can be described thus: FRG1 expression reporter modulators in myotubes – cell-based, C2C12 myotubes, firefly/Renilla luciferase, luminescence, FRG1 inhibition for FSHD, primary screen (AID 1084). The settings on record: FRG1 promoter luciferase, higher = more signal, called active from +8 up or from −8 down.
Assay [9] is described as follows: small molecules captured by biotinylated probe aFST – biochemical, small-molecule microarray, fluorescence 635/667, stem cell growth factor project, primary screen (AID 1086).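 Note: score merges 667 nm fluorescence with signal-to-noise of each printed compound spot.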 Particulars: higher = more signal.
Assay [10] is described as follows: binders of probe aHhip on microarray, primary screen, stem cell growth factor project, biochemical, small-molecule microarray, fluorescence 635/667 (AID 1087).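 Note: score merges spot fluorescence at 667nm with spot signal to noise ratio.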 The settings on record: higher = more signal.

For the compound `CCCCC(=C=CC[C@H](O)c1cccc(OCCO)c1)C[C@H](O)c1cc(Cl)cc(Cl)c1O`, the composite z-score in [1] is -0.288; in assay [2], -0.027; in assay [3], -0.0376; in [4], 0.526; in [5], -0.107; in assay [6], 0.665. Also, the figures for the composite z-score in assay [7], in [9] and in assay [10] were 0.616, 0.137 and -0.197, respectively. The z-score in [8] was -1.64 (inactive).

`[N-]=[N+]=Nc1ccccc1C[C@@]1(C(=O)NCc2ccccc2)N=C(c2ccc(OCCCO)cc2)O[C@@H]1c1ccccc1`: the composite z-score in assay [1] worked out at 0.584; in assay [2] it was 0.405; in assay [3], 0.0421; in assay [4] it was 1.05; in [5], 1.46; in assay [6], 0.794. Also, the composite z-score is 0.747 in [7], 0.838 in assay [9] and -0.0296 in [10]. Further, the z-score in assay [8] was -2.86 (inactive).

As to `CC(C)c1ccc(NN2C(C(O)c3ccccc3)C=CC3C(=O)N(c4ccccc4)C(=O)C32)cc1` (stereo not given), the composite z-score in assay [1] came out at 0.744; in assay [2], 0.141; in assay [3], 0.117; in [4] it was 0.885; in [5] it was 1.42; in assay [6], 0.905. Further, the composite z-score was 0.793 in assay [7], 1.13 in [9] and -0.265 in [10]. Further, the z-score in assay [8] is 1.47 (inactive).

As for `CC[C@@H](O[Si](C#C[Si](C(C)C)(C(C)C)C(C)C)(C(C)C)C(C)C)c1cn([C@H](CO)Cc2ccccc2)nn1`, the composite z-score in [1] was -0.48; in assay [2], 0.111; in [3], -0.187; in assay [4], 0.686; in [5], 0.929; in assay [6] it was 0.0252. Besides, the composite z-score in [7] is 0.846; in assay [9] it was 0.547; in assay [10], -0.0994. Besides, the z-score in assay [8] is 0.355 (inactive).

Take `C#CCN(C(=O)OC(C)(C)C)[C@H](CO)c1ccccc1`: the composite z-score in assay [1] was -0.402; in assay [2], 0.289; in assay [3], -0.113; in assay [4], 0.0182; in assay [5], -0.148; in assay [6] it was -0.329. The figures for the composite z-score in [7], in assay [9] and in [10] were 0.77, 0.115 and -0.111, respectively. Further, in assay [8], the z-score is -0.0216 (inactive).

As for `O=C1O[C@H](c2ccccc2)[C@H](c2ccccc2)N2[C@H]1[C@@H](C(=O)O)[C@]1(C(=O)Nc3ccccc31)[C@H]2c1ccc(OCCO)cc1`, the composite z-score in [1] is -0.442; in assay [2], -0.0349; in assay [3] it was -0.0112; in assay [4] it was 0.334; in assay [5], 0.239; in assay [6], 1.57. Besides, the composite z-score in assay [7] came to 1.04; in assay [9], 0.215; in assay [10], 0.176. The z-score in assay [8] is 0.248 (inactive).

With `CCCCN1CC=CC23O[C@@H]4C=CCCOC(=O)C4[C@H]2C(=O)N(CCO)[C@@H]3C1=O` (stereo not given in full), the composite z-score is 0.18 in assay [1]; -0.881 in [2]; -0.276 in assay [3]; 1.02 in assay [4]; -1.29 in assay [5]; -0.944 in [6]. The composite z-score is -0.397 in assay [7], -1.01 in assay [9] and 0.176 in [10]. In addition, the z-score in assay [8] is -0.183 (inactive).

`C=C(CC1([C@@H](NP(=O)(c2ccccc2)c2ccccc2)[C@H]2C[C@@H]2CCCC)CC1)c1cccc(OC)c1`: the composite z-score was 0.511 in assay [1]; -0.411 in assay [2]; 0.112 in assay [3]; 0.343 in [4]; 1.47 in assay [5]; 0.0917 in assay [6]. Also, the values for the composite z-score in assay [7], in assay [9] and in [10] were 0.737, 1.66 and 0.579, respectively. Moreover, the z-score in [8] is 1.5 (inactive).

Consider `C=CCN1C(=O)[C@]2(O[C@H](CCO)[C@@H]([Si](C)(C)c3ccc(OC)cc3)[C@@H]2C)c2cc(N3C(=O)c4ccccc4Oc4ccccc43)ccc21`, for which the composite z-score in assay [1] is -0.086; in [2], -0.203; in [3], -0.0392; in assay [4], 0.56; in [5], 0.0699; in [6], 0.967. Moreover, the composite z-score in assay [7] was 1.03; in assay [9], 0.0141; in assay [10], -0.236. In assay [8], the z-score was -1.5 (inactive).

For the compound `O=C1OCCC/C=C\[C@H]2OC34C=CCN(Cc5ccccc5)C(=O)[C@H]3N(CCO)C(=O)[C@@H]4C12` (stereo not given in full), the composite z-score was 0.166 in assay [1]; 1.08 in assay [2]; -0.226 in assay [3]; 0.866 in assay [4]; 0.479 in assay [5]; 1.79 in [6]. Further, the composite z-score in assay [7] was 1.53; in assay [9] it was -0.342; in assay [10], -0.0994. Further, in assay [8], the z-score is 0.0936 (inactive).

As for `C[C@]1(C(=O)NCC(F)(F)F)c2ccccc2C(=O)N(Cc2cc(C(F)(F)F)cc(C(F)(F)F)c2)[C@H]1c1ccc(CO)cc1`, the composite z-score was 0.227 in assay [1]; -0.616 in [2]; -0.0578 in assay [3]; 0.0766 in assay [4]; -0.317 in assay [5]; 0.275 in assay [6]. The composite z-score is 1.11 in [7], 0.0351 in [9] and -0.0994 in assay [10]. For the same compound, the z-score in [8] is 0.549 (inactive).

As to `CC(C)C[C@@H]1NC(=O)[C@@H]2C[C@H](C(=O)NCCCCCCNC(=O)CS)[C@H](c3ccc(O)cc3)N2C1=O`, the composite z-score is -0.0857 in assay [1]; 1.48 in assay [2]; -0.0202 in assay [3]; 0.938 in [4]; 0.604 in assay [5]; 1.35 in assay [6]. In addition, the composite z-score is 1.37 in assay [7], 0.694 in assay [9] and -0.0346 in assay [10]. Moreover, the z-score in [8] is 0.0812 (inactive).

Turning to `C[C@@]1([C@@H](NS(=O)(=O)c2cccc3cccnc23)c2ccc(-c3ccccc3)cc2)C[C@H]1C1CCCCC1`, the composite z-score in assay [1] was 0.299; in [2], 0.0816; in assay [3], 0.163; in assay [4], -0.0733; in [5], 0.983; in assay [6], 0.609. For the same compound, the composite z-score in assay [7] was 0.809; in [9], -0.244; in assay [10], 0.0446. Also, in assay [8], the z-score was -0.365 (inactive).

Turning to `CCN1C(=O)C2CC(=O)C3C(CN(S(=O)(=O)c4ccc(C)cc4)C3c3ccc(C)cc3)C2C1=O` (stereo not given), the composite z-score in assay [1] was determined as 0.584; in assay [2], 0.122; in assay [3], 0.0174; in assay [4], 0.183; in assay [5] it was 0.308; in assay [6], 1.61. For the same compound, the composite z-score in [7] came to 1.18; in [9], 0.292; in [10], 0.0053. The z-score in assay [8] is -0.812 (inactive).

Take `O=C/C=C/c1ccc(-c2ccccc2)cc1`: the composite z-score in assay [1] is 0.4; in assay [2] it was -0.0761; in [3] it was -0.0785; in assay [4], 0.182; in [5], -0.327; in assay [6], -0.727. Besides, the values for the composite z-score in assay [7], in assay [9] and in assay [10] were -0.836, -0.0543 and 0.21, respectively. Besides, the z-score in assay [8] is 2.7 (inactive).

Consider `CCOC(=O)C1=CCC(c2cccn2C(=O)OC(C)(C)C)N(S(=O)(=O)c2ccc(C)cc2)C1` (stereo not given), for which the composite z-score is 1.3 in assay [1]; 0.42 in assay [2]; 0.0267 in assay [3]; 0.243 in assay [4]; 0.884 in [5]; 1.7 in assay [6]. For the same compound, the composite z-score is 1.18 in assay [7], 0.67 in assay [9] and 1.07 in assay [10]. Further, the z-score in [8] is -2.99 (inactive).

Consider `COCCCNC(=O)[C@@]1(c2ccc([N+](=O)[O-])cc2)CC(=O)N(C2CCCCC2)[C@@H]1c1ccc(CO)cc1I`, for which the composite z-score in assay [1] was 0.234; in assay [2], 1.2; in [3], 0.0247; in [4], 0.0624; in assay [5] it was -0.161; in assay [6], 0.944. Moreover, the results for the composite z-score in assay [7], in assay [9] and in assay [10] were 1.31, -0.0119 and 0.259, respectively. Besides, the z-score in assay [8] was -1.27 (inactive).
